# Test results: PubChem BioAssay (NCI)
# This is part of a sample that, as a whole, favours compounds with a hit. Of some 83,000 tested, about 20% had one in any assay.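 Growth was measured after 48 h exposure to one concentration of compound in 96-well plates. Values under 10 count as active.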 Values without a mark were called inactive. Calls of active or inactive are those of the source.
# Assays:
# Test in all cases: NCI-60 one-dose screen, 48 h (100 = growth as untreated, 0 = no growth, -100 = all killed)
# Settings in all cases: 10 µM unless noted
# HCT-15 colon = system: HCT-15 colon
# HT29 colon = system: HT29 colon
# SNB-75 CNS = system: SNB-75 CNS
# SNB-19 CNS = system: SNB-19 CNS
# U251 CNS = system: U251 CNS
# PC-3 prostate = system: PC-3 prostate
# SK-MEL-5 melanoma = system: SK-MEL-5 melanoma
# UACC-62 melanoma = system: UACC-62 melanoma
# SK-MEL-28 melanoma = system: SK-MEL-28 melanoma
# LOX IMVI melanoma = system: LOX IMVI melanoma
Compound,growth (HCT-15 colon),growth (HT29 colon),growth (SNB-75 CNS),growth (SNB-19 CNS),growth (U251 CNS),growth (PC-3 prostate),growth (SK-MEL-5 melanoma),growth (UACC-62 melanoma),growth (SK-MEL-28 melanoma),growth (LOX IMVI melanoma)
COc1ccc(Oc2nc(Nc3ccc(N4CCOCC4)nc3)ncc2NC(=O)c2cc(OC)cc(OC)c2)cc1,52.9%,77.8%,70.6%,80.6%,84.2%,67.9%,70.9%,69.3%,79.8%,
Cc1ccc(S(=O)(=O)Nc2sccc2-c2nc(-c3ccccc3)no2)cc1,97.9%,100%,84.4%,94.4%,93.9%,86.4%,98.6%,,92.9%,91%
COc1ccc2c(c1)/C(=C\c1sc(=S)[nH]c1O)C(C(=O)O)=N2,100%,104%,84.6%,100%,98.3%,99.4%,101%,,111%,96.6%
CC(=O)c1cc2c(o1)C(=O)c1ccccc1C2=O,-77% (active),-18.3% (active),-98.5% (active),-90.8% (active),-81.2% (active),-10.4% (active),-96.3% (active),-82.7% (active),-70.8% (active),
N#Cc1cnn2c(-c3ccc(Cl)cc3)nc(NCCc3ccccc3)nc12,103%,80.7%,78.8%,100%,97%,73.7%,99.8%,,101%,84.9%
N#Cc1c(NC(=O)c2ccc(Br)cc2)sc2c1CCCC2,22.2%,15.8%,13.6%,38.5%,31.2%,28.9%,9.6% (active),29.1%,59%,
N=C(N)c1ccc(-c2ccc(-c3ccc(Cl)cc3Cl)o2)cc1,-74.1% (active),-71.1% (active),19.7%,-1.88% (active),-59.4% (active),52.6%,72.5%,,46%,-94.7% (active)
CC(=O)c1ccc2c(c1)CCN2,105%,101%,93.1%,98.3%,97.1%,98.6%,105%,102%,109%,
Cc1cnc(Nc2ccc(OCCN3CCCC3)cc2)nc1NCc1ccco1,74.6%,50.7%,33.3%,94.4%,65.8%,72%,81.7%,86.9%,103%,
CCCCCCCC/C=C/CCCCCCCC1=NCC[N+]1(CCO)CCO,80.6%,13%,63.2%,73.7%,36.1%,31.9%,77.9%,,96.3%,52%
Cc1ccccc1NC(=O)CN(C)C,105%,90.9%,92.6%,98.8%,104%,98.3%,105%,,96.9%,99.9%
CCOC(=O)c1cnn2c(-c3ccc(Cl)cc3)nc(NCc3ccccc3)nc12,47.7%,51%,70.3%,63.5%,32.2%,63%,86%,,86.7%,39.7%
C=C(CNCCc1ccc(O)cc1)[C@@H]1CC[C@]2(COC3CCCCO3)CC[C@]3(C)[C@H](CC[C@@H]4[C@@]5(C)CCC(N)C(C)(C)[C@@H]5CC[C@]43C)[C@@H]12 (stereo partly specified),-93% (active),-93.8% (active),-88% (active),-85.8% (active),-91.7% (active),-91% (active),-97.9% (active),-87% (active),-94.9% (active),
CCN(CC)CCCC(C)NCc1ccccc1 (stereo unspecified),101%,83.4%,99.8%,101%,99.2%,91.2%,108%,,102%,100%
